Only some compounds are listed: those with a hit (about 0.86% of all), similar ones and a draw of the others.
RECQ1 inh-1: qHTS Assay for Inhibitors of RecQ-Like Dna Helicase 1 (RECQ1) | ATP-dependent DNA helicase Q1 (Homo sapiens), P46063 | RECQ1 DNA unwinding, red fluorescence kinetic read | 240,000 tested, 0.54% active | Potency, µM (highest dose often 57.3 µM), inactives show at the top dose activity, negative = inhibition, most hits filed as inhibitors;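 note: plate controls were vehicle for no effect and no enzyme for full effect; nearly all actives have a fitted effect of over 30% in size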
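50 nM RECQ1T1 preincubated 15 min with compound in Tris pH 8.0 buffer with MgCl2, DTT, Tween-20 and 2.5 ug/ml poly(dI-dC); started with 200 nM TAMRA/BHQ-2 forked duplex and 2 mM ATP. Unwinding read as fluorescence (525/598 nm), two reads 2 h apart.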
GLS inh: qHTS for Inhibitors of Glutaminase (GLS); Glutaminase kidney isoform, mitochondrial (Homo sapiens), O94925; GLS enzymatic activity, qHTS titration; Potency, µM (titrated, usually from 45.5 µM), for the others: at the top dose activity change, negative = inhibition, hits mostly inhibitors; 410,000 tested, 0.21% active
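Enzyme dispensed in phosphate buffer (45 mM, pH 8.2, 0.02% Tween-20), compounds pinned in, then 1 mM L-glutamine solution and the glutamate oxidase–HRP–Amplex Red mix added; fluorescence read immediately and again after 30 min at room temperature.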
APEX1 inh: qHTS Assay for Inhibitors of the Human Apurinic/apyrimidinic Endonuclease 1 (APE1) | AID 2517, 2012 | 350,000 tested, 0.35% active | DNA repair nuclease/redox regulator APEX1 (Homo sapiens), P27695 | Potency, µM (doses to about 65.8 µM), for the others: at the top dose activity change, negative = inhibition, most hits filed as inhibitors | recombinant APE1, TAMRA/BHQ-2 abasic DNA cleavage fluorescence;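 note: plate controls were vehicle for no effect and reference inhibitor for full effect; nearly all actives have a fitted effect of over 55% in size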
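0.75 nM APE1 + cpd, 15 min RT; start w/ 50 nM TAMRA/BHQ-2 THF-abasic dsDNA; kinetic fluor 525/598 nm ×3 reads @60 s; Δ(read3−read1); normalized to DMSO and NSC13755 control wells.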
BLM inh: qHTS Assay for Inhibitors of Bloom's syndrome helicase (BLM) | recombinant BLM DNA unwinding, fluorescence dequenching | AID 2528, 2010 | Potency, µM (series often up to 56.1 µM), for inactives: at the highest dose activity change, negative = inhibition, usual class: inhibitors | 350,000 tested, 0.2% active;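 note: plate controls were vehicle for no effect and no enzyme for full effect; nearly all actives have a fitted effect of over 35% in size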
FEN1 inh: qHTS Assay for the Inhibitors of Human Flap endonuclease 1 (FEN1); P39748; Recombinant FEN1 flap cleavage, fluorescence, 15 min; Potency, µM (series often up to 114 µM), without a hit: at the highest dose activity change, negative = inhibition, usual class: inhibitors; 390,000 tested, 0.35% active; AID 588795, 2011; note: nearly all actives have a fitted effect of over 65% in size
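Steps: FEN1 (10 nM) dispensed; compound added by pin tool; 15 min at room temperature; substrate added to 50 nM final; reads at 0 min and 15 min; data normalized and fitted (four-parameter Hill).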
Tb PGK inh: qHTS Assay to Find Inhibitors of Phosphoglycerate Kinase; Phosphoglycerate kinase, glycosomal (Trypanosoma brucei brucei), P07378; PGK/GAPDH coupled, Kinase-Glo luminescence, 60 min; Potency, µM (highest dose often 57.5 µM), for the others: top-dose activity change, negative = inhibition, most hits filed as inhibitors; 380,000 tested, 0.043% active; AID 602233, 2012; note: nearly all actives have a fitted effect of over 60% in size
Target sequence (P07378 whole entry, looked up): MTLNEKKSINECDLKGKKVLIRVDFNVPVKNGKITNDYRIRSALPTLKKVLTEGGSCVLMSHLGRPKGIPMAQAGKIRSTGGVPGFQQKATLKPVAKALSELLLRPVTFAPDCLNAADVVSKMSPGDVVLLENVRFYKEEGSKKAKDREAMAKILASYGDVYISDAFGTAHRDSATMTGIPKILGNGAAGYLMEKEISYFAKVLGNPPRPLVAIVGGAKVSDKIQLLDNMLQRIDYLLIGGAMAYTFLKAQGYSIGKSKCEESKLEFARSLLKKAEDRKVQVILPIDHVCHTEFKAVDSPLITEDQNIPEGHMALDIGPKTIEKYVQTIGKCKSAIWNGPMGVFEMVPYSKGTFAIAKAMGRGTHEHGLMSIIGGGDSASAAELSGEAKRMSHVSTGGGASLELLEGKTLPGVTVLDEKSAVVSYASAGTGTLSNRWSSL
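Luminescent ATP detection (Kinase-Glo Plus) follows a 60-minute room-temperature incubation, with wells lacking PGK as controls. Buffer: 100 mM TEA (pH 7.6), 5 mM MgCl2, 0.01% Tween-20. Coupling enzyme GAPDH (100 nM final) supplies unstable 1,3-BPG in-well.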
RECQ1 conf: Confirmation qHTS Assay for Inhibitors of RecQ-Like Dna Helicase 1 (RECQ1); shares compounds with RECQ1 inh-1; RECQ1 helicase DNA unwinding, fluorescence; Potency, µM (highest dose often 229 µM), for inactives: at the highest dose activity change, negative = inhibition, actives largely listed as inhibitors; 610 tested, 28% active; note: nearly all actives have a fitted effect of over 45% in size
RECQ1 ADP FP: Counterscreen for RECQ1 Inhibitors: ADP Fluorescence Polarization Displacement Assay. AID 2711, 2010. shares compounds with RECQ1 inh-1. 530 tested, 27% active. ADP fluorescence polarization displacement counterscreen. Potency, µM (top dose mostly 228 µM), for the others: at the highest dose activity change, negative = inhibition, usual class: inhibitors; note: nearly all actives have a fitted effect of over 45% in size
RECQ1 inh-2: Confirmation qHTS Assay for Inhibitors of RecQ-Like Dna Helicase 1 (RECQ1) - Round 2 Cherry Picks. shares compounds with RECQ1 inh-1. recombinant RECQ1 DNA unwinding, red fluorescence. Potency, µM (series often up to 119 µM), for the others: top-dose activity, negative = inhibition, hits mostly inhibitors. 1,100 tested, 15% active; note: nearly all actives have a fitted effect of over 50% in size
An asterisk follows results filed as active; [ ] = another dose, or the depositor's remark. Calls come from the whole dose curve; as a rule, active = well fitted curve in the direction sought with a large enough effect; inconclusive = small, poorly fitted or top-dose-only effect, or another doubt; inactive = no such curve, though single readings can be large; an effect the other way counts as inactive or inconclusive. Unless noted, % is set by controls: 0 for no effect and ±100 for the full control effect; potency is the fitted concentration of half-maximal effect.

What do the screens show for `COc1cccc(=O)c2c(C)n(C)c(C)c12`?
RECQ1 inh-1: inconclusive; GLS inh: 2%; APEX1 inh: -9%; BLM inh: -18%; FEN1 inh: -2%; Tb PGK inh: -1%; RECQ1 inh-2: -21%

How did COc1ccc(-c2cc(OC(=O)c3cccc(Cl)c3)c3c(C)oc(C)c3c(=O)c2)cc1 do in these assays?
GLS inh: 22%; BLM inh: -4%; FEN1 inh: -22%; Tb PGK inh: inactive

How did CCN(CC)C(=O)c1cn(CCC#N)nc1-c1ccc(F)cc1 do in these assays?
RECQ1 inh-1: 40µM*; GLS inh: -2%; APEX1 inh: inconclusive; BLM inh: 0%; FEN1 inh: 11%; Tb PGK inh: inactive; RECQ1 inh-2: 3%

How did O=C(c1ccco1)N(CCC(c1ccccc1)c1ccco1)Cc1ccccc1 (stereo unspecified) do in these assays?
RECQ1 inh-1: 11µM*; GLS inh: -6%; APEX1 inh: inconclusive; BLM inh: -25%; FEN1 inh: -12%; Tb PGK inh: -8%; RECQ1 conf: inconclusive; RECQ1 ADP FP: 20%[91.9 µM]; RECQ1 inh-2: 45µM*

Results for COc1ccccc1/C=C/C=c1\sc2nc(=O)c(Cc3ccccc3)nn2c1=O ?
RECQ1 inh-1: inconclusive; GLS inh: 2%; APEX1 inh: inconclusive; BLM inh: inconclusive; FEN1 inh: 79µM*; Tb PGK inh: -15%; RECQ1 inh-2: inconclusive

Results for COC(=O)c1cccc(N2CCCC2=O)c1 ?
RECQ1 inh-1: inactive; GLS inh: 2%; APEX1 inh: 8%; BLM inh: -1%; FEN1 inh: 3%; Tb PGK inh: 2%

Results for O=C(O)c1cccc(N2C(=O)/C(=C/c3ccc(SCc4ccc(Cl)cc4)o3)SC2=S)c1 ?
RECQ1 inh-1: 22µM*; GLS inh: inconclusive; APEX1 inh: 10µM*; BLM inh: 113%; FEN1 inh: inconclusive; Tb PGK inh: 35µM*; RECQ1 conf: -87%[114 µM]

What do the screens show for `Cc1cnc2ccccc2c1/C=C/c1ccc(N(C)C)cc1`?
FEN1 inh: -23%

How did CC(C)OC(=O)CC(=O)c1sc2nc3c(cc2c1N)CN(C)CC3 do in these assays?
RECQ1 inh-1: 13µM*; GLS inh: 9%; APEX1 inh: 7%; BLM inh: -23%; FEN1 inh: inconclusive; Tb PGK inh: -4%; RECQ1 inh-2: -7%

How did COc1ccc(NC(=O)c2ccc(OCc3c(C)noc3C)c(OC)c2)cn1 do in these assays?
RECQ1 inh-1: -4%; GLS inh: -11%; APEX1 inh: -1%; BLM inh: -1%; FEN1 inh: -3%; Tb PGK inh: -8%; RECQ1 conf: -14%; RECQ1 ADP FP: 112µM*

Results for C=CCn1c(SCC(=O)O)nnc1-c1cccs1 ?
RECQ1 inh-1: -3%; APEX1 inh: -1%; BLM inh: 2%; FEN1 inh: -1%; Tb PGK inh: 10%; RECQ1 conf: -4%; RECQ1 ADP FP: 5%

Results for Nc1ccc(C(Cc2ccnc3ccccc23)Cc2ccnc3ccccc23)cc1 ?
FEN1 inh: -29%

Results for CC(=O)Oc1ccc2c(=O)c(Oc3ccccc3)coc2c1OC(C)=O ?
RECQ1 inh-1: 3.5µM*; GLS inh: 26%; APEX1 inh: 2.2µM*; BLM inh: -9%; FEN1 inh: inconclusive; Tb PGK inh: -10%; RECQ1 inh-2: 25µM*

What do the screens show for `CCn1c(SCc2nnc(-c3ccccc3)o2)nnc1-c1ccc(S(=O)(=O)N2CCCC2)cc1`?
RECQ1 inh-1: -7%; GLS inh: 2%; APEX1 inh: 2%; BLM inh: 0%; FEN1 inh: -17%; Tb PGK inh: -12%

How did COc1ccc(C2CC(=O)N3CN(Cc4ccco4)CSC3=C2C#N)cc1 (stereo unspecified) do in these assays?
RECQ1 inh-1: -15%; GLS inh: inconclusive; APEX1 inh: 0%; BLM inh: -3%; FEN1 inh: 3%; Tb PGK inh: -11%

Results for O=C1c2ccccc2NC(c2ccc(-c3ccc(-c4ccccc4)cc3)o2)N1O (stereo unspecified) ?
APEX1 inh: 15%

How did CCCn1nnc(NC(=S)NC(=O)/C=C/c2ccco2)n1 do in these assays?
RECQ1 inh-1: inconclusive; GLS inh: 1%; APEX1 inh: inconclusive; BLM inh: -1%; FEN1 inh: inconclusive; Tb PGK inh: -4%; RECQ1 inh-2: -5%

What do the screens show for `COc1ccc(Nc2nnc(-c3ccc(O)cc3)c3ccccc23)cc1C(N)=O`?
RECQ1 inh-1: inconclusive; GLS inh: 7.9µM*; APEX1 inh: 1%; BLM inh: -11%; FEN1 inh: inconclusive; Tb PGK inh: inactive; RECQ1 inh-2: -13%

What do the screens show for `COc1ccc(-n2c(CNc3ccc(C)cc3)nnc2SCC(=O)Nc2nc(-c3ccccc3)cs2)cc1`?
RECQ1 inh-1: inactive; GLS inh: -5%; APEX1 inh: -6%; BLM inh: -3%; FEN1 inh: 3%; Tb PGK inh: inactive
